Screening data from PubChem BioAssay.
Rows were chosen to be rich in hits. Some 5.4% of all compounds tested hit in one or more screens of this group.
Lassa entry inh: blocks Lassa virus binding to or entry into cells; Potency, µM (titrated, usually from 37.9 µM), inactives show top-dose activity change, negative = inhibition, usual class: inhibitors; AID 540256; 300,000 tested, 1.2% active; Lassa virus pseudotype entry inhibition, cell reporter; calls by dose curve; tested in HEK293 cells; further: nearly all actives have a fitted effect of over 50% in size
Vaccinia Venus: inhibitors of vaccinia virus (Venus reporter) | 330,000 tested, 0.46% active | Vaccinia virus Venus reporter expression, fluorescence | Potency, µM (doses to about 36.5 µM), inactives show at the top dose activity change, negative = inhibition, most hits filed as inhibitors; calls by dose curve; tested in A549 cells; further: nearly all actives have a fitted effect of over 30% in size
FMDV inh: foot and mouth disease virus antiviral activity. FMDV antiviral cell-based qHTS. Potency, µM (top dose mostly 57.9 µM), for inactives: at the top dose activity change, negative = inhibition, hits mostly inhibitors. 410,000 tested, 1.2% active. AID 1159524; calls by dose curve; tested in HEK293T cells; further: read-out not given here; nearly all actives have a fitted effect of over 45% in size
Sm TGR block: inhibitors of Schistosoma mansoni thioredoxin glutathione reductase; Potency, µM (highest dose often 114 µM), without a hit: at the top dose activity change, negative = inhibition, usual class: inhibitors; 360,000 tested, 3% active; Q962Y6; purified TGR, DTNB reduction, TNB absorbance 405 nm; active means well fitted inhibition curve with a large enough effect; inconclusive means small, poorly fitted or top-dose-only effect; inactive means no such curve, though single readings can be large or run the other way; further: nearly all actives have a fitted effect of over 60% in size
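First, TGR (20 nM dispensed) and NADPH were mixed with compound. Second, a 15 min room-temperature incubation followed. Third, further NADPH and then DTNB were added to start the reaction. Finally, TNB absorbance was monitored kinetically.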
Vaccinia mCherry: inhibitors of vaccinia virus infection (mCherry reporter signal); 310,000 tested, 0.63% active; Vaccinia virus mCherry reporter infection, fluorescence; Potency, µM (highest dose often 36.5 µM), for the others: at the top dose activity change, negative = inhibition, hits mostly inhibitors; calls by dose curve; tested in A549 cells; further: nearly all actives have a fitted effect of over 35% in size
MARV entry inh: blocks Marburg virus binding to or entry into cells; Marburg virus pseudotyped entry inhibition, cell reporter; Potency, µM (top dose mostly 37.8 µM), without a hit: at the highest dose activity change, negative = inhibition, actives largely listed as inhibitors; 300,000 tested, 1.8% active; AID 540276; calls by dose curve; tested in HEK293 cells
* = called active by the depositor; i = inactive; ? = inconclusive; · = not tested or not shown; [ ] = remark or other dose. On the % scale 0 is the no-effect control and ±100 the full control effect; potency means the concentration at half of the fitted maximal effect.

SMILES	Lassa entry inh	Vaccinia Venus	FMDV inh	Sm TGR block	Vaccinia mCherry	MARV entry inh
CCn1cc(CN2CCOc3ccc(C(O)C4CCCCC4)cc3C2)c(C)n1 (stereo not drawn)	·	-7%	-20%	·	-9%	·
COc1ccc2cc(-c3nc4ccc(C(=O)O)cc4[nH]3)c(=O)oc2c1	10µM*	-11%	1µM*	-8%	-15%	·
COc1ccc(/C=N/NC(=O)c2nc(-c3ccccc3)cc(-c3ccccc3)n2)cc1O	?	?	-10%	-6%	?	18µM*
Cc1ccccc1CN1C(=O)C(O)(c2c[nH]c3ccccc23)c2cc(Cl)ccc21 (stereo not drawn)	?	-13%	-24%	10%	-14%	8.9µM*
Cc1ccc(C(=O)NCC(c2ccco2)S(=O)(=O)c2cccs2)cc1C (stereo not drawn)	-12%[46.1 µM]	-15%	-2%	?	-13%	·
CCN(CC)CCSc1c(C(C)C)cnc2c1c(=O)n(C)c(=O)n2C	3%[46.1 µM]	-2%	-13%	-6%	4%	·
Cc1cc(C)c(OCC(=O)OCCNC(=O)c2cccnc2)c(C)c1	1%	0%	0%	35µM*	i	0%
COc1ccc(NC(=O)c2c(N)c(C(=O)c3ccc(OC)cc3)n3ccccc23)cc1	-3%[46.1 µM]	-9%	-11%	-3%	-13%	0%[46.1 µM]
CCn1c2ccccc2c2cc(NC(=O)CSc3nnc(C4CC4)n3Cc3ccco3)ccc21	?	?	-19%	7.9µM*	?	?
Cc1cc(NS(=O)(=O)c2ccc3nc(-c4ccccc4)[nH]c3c2)ccc1Br	-18%[46.1 µM]	-20%	14%	3%	?	1%[46.1 µM]
Cc1ccc(C(=O)CCC(=O)CCC(=O)O)cc1	-6%	·	0%	·	·	0%
CCCOc1ccc(C2C(=O)N(C3CCCCCC3)CC(=O)N2Cc2ccccc2OC)cc1OC (stereo not drawn)	-25%[46.1 µM]	-6%	-1%	3%	-12%	·
CCOc1ccc(N(CC)S(=O)(=O)N2CCCC(C(=O)NCc3ccccc3Cl)C2)cc1 (stereo not drawn)	-16%[46.1 µM]	-18%	?	-1%	-10%	·
O=C(Nc1nc(-c2ccc(S(=O)(=O)N3CCCCCC3)cc2)cs1)c1ccccc1	?	·	11µM*	1%	·	-25%
COc1cc2c(cc1OC)C(c1cc(Br)ccc1O)N(C(C)=O)CC2 (stereo not drawn)	1%	-7%	-17%	·	-15%	8%
CCOC(=O)CCCCC(=O)c1[nH]c(=O)[nH]c1C[n+]1ccc(C)cc1	·	4%	-2%	35µM*	i	·
COc1cccc(CN2CCNC(=O)C2CC(=O)N(C)C2CCCCC2)c1 (stereo not drawn)	6%[46.1 µM]	0%	-10%	45µM*	-21%	-20%[46.1 µM]
O=C(CCC1N=C2c3ccccc3N=C(SCc3ccccc3F)N2C1=O)NCc1ccccc1 (stereo not drawn)	-9%[46.1 µM]	-9%	-12%	-2%	-20%	·
Cc1cccc(NC(c2ccccc2C)c2ccc3ccc(C)nc3c2O)n1 (stereo not drawn)	?	-16%	?	3.5µM*	?	?
O=C(CSc1nnc(-c2ccc(Cl)cc2)n1Cc1ccco1)Nc1ccc2c(c1)OCCO2	-14%	·	?	25µM*	·	?
N#Cc1ccc(-c2csc(NNC(=O)c3ccc(Br)cc3)n2)cc1	-21%	14µM*	-23%	-13%	·	?
CC(C)(C)OC(=O)N1CCCC(C(=O)Nc2cccc(C(=O)NCCCCc3ccccc3)c2)C1 (stereo not drawn)	·	?	?	·	i	?
CC(=O)Nc1ccc(SCc2ncc(-c3ccccc3)o2)cc1	-26%[46.1 µM]	-7%	16%	2%	-6%	?
Cc1cc(C)cc(NC(=S)NC2CC3CCCC(C2)N3C2CCCC2)c1 (stereo not drawn)	·	·	-22%	13µM*	·	·
CC(=O)c1ccc(NS(=O)(=O)c2ccc3[nH]c(=O)[nH]c3c2)cc1	18%[46.1 µM]	-6%	78%	-12%	-6%	·
CCCn1c(SCC(=O)NCc2ccco2)nnc1-c1ccncc1	15%	2%	-1%	·	?	-14%[46.1 µM]
COc1cc(/C=C2/C(=O)N(c3ccc(C(=O)O)cc3)N=C2C)cc(OC)c1O	-9%[46.1 µM]	-4%	8%	10µM*	-3%	20%[46.1 µM]
O=C(Nc1ccc2c(c1)oc1ccc(S(=O)(=O)N3CCCC3)cc12)C1CC1	12µM*	?	·	-2%	?	-25%
Cc1cccc(C)c1NC(=O)c1ccc(-c2ccc(Cl)cc2Cl)o1	?	-8%	-24%	-12%	-23%	10µM*
COc1ccccc1NC(=O)NCc1ccc(C)n1C	·	·	-1%	40µM*	·	·
